Sampled rows, rich in hits. Any-hit rate of the full collection: about 1.7%.
Neddyl block: inhibitors of cullin neddylation, primary screen, biochemical, TR-FRET, uHTS, NAE and Ubc12 | NEDD8-conjugating enzyme Ubc12 (Homo sapiens) + NEDD8-activating enzyme E1 regulatory … | inhibition, % at 25 µM | 360,000 tested, 0.58% active; in the data active = inhibition above about 36%
SUMO1-SIM PPI: modulators of SUMO1 protein-protein interactions, primary screen, biochemical, uHTS; SUMO1 binding to a labelled peptide, TR-FRET, 1 h; AID 602429, 2012; inhibition, % at 20 µM; 360,000 tested, 0.33% active; Small ubiquitin-related modifier 1 (Homo sapiens), P63165; in the data active = inhibition above about 37%
ATG4B inh: ATG4B protease inhibitors, primary screen, biochemical, fluorescence, uHTS; 340,000 tested, 0.51% active; Cysteine protease ATG4B (Homo sapiens), Q9Y4P1; ATG4B cleavage of LC3-PLA2, NBD-HPC fluorescence, 1 h; inhibition, % at 8.33 µM; in the data active = inhibition above about 40%
Rin1-Abl PPI inh: inhibitors of Rin1-Abl protein binding, primary screen, biochemical, TR-FRET | Tyrosine-protein kinase ABL1 (Homo sapiens) + Ras and Rab interactor 1 (Homo sapiens), … | inhibition, % at 7.35 µM | 360,000 tested, 0.4% active; in the data active = inhibition above about 5%, passing the limit was not always enough
* = called active by the depositor.

Results for CC1(Oc2cccc(C#N)c2)CCN(Cc2csc3ccccc23)C1 (centres undefined) ?
Neddyl block: 7; SUMO1-SIM PPI: -1; Rin1-Abl PPI inh: 1

What do the screens show for `O=C(N/N=C\C=C\c1ccc(Br)cc1)c1ccc2c(c1)OCO2`?
Neddyl block: 12; SUMO1-SIM PPI: 45*; ATG4B inh: 3; Rin1-Abl PPI inh: -2

What do the screens show for `CC1(C(=O)NS(=O)(=O)Cc2ccccc2C(F)(F)F)CCN1C(=O)c1cccc(F)c1` (centres undefined)?
Neddyl block: -4; SUMO1-SIM PPI: -2; Rin1-Abl PPI inh: 2

What do the screens show for `CCc1nc2c(OCc3ccc(Cl)cc3Cl)cccn2c1N(C=O)Cc1ccc(OC)cc1`?
Neddyl block: 4; SUMO1-SIM PPI: 5; Rin1-Abl PPI inh: -4

What do the screens show for `CCN1C(=O)/C(=C\c2ccc(-c3ccc([N+](=O)[O-])cc3OC)o2)SC1=Nc1cccc(C(=O)O)c1`?
Neddyl block: 4; SUMO1-SIM PPI: 54*; ATG4B inh: 5; Rin1-Abl PPI inh: 1

How did O=C(O)COc1ccc(/C=N/n2c(COc3ccccc3)nc3ccccc3c2=O)cc1 do in these assays?
Neddyl block: 3; SUMO1-SIM PPI: 57*; ATG4B inh: -4; Rin1-Abl PPI inh: -6

Results for CCN1/C(=C/c2ccc3cc(C)ccc3[n+]2CC)Sc2ccc3sccc3c21 ?
Neddyl block: 13; SUMO1-SIM PPI: 104*; ATG4B inh: 5; Rin1-Abl PPI inh: -10

What do the screens show for `Cc1cc(-n2c(C)cc(C(=O)COc3ccc4ccc(=O)oc4c3)c2C)no1`?
Neddyl block: 55*; SUMO1-SIM PPI: -3; ATG4B inh: 2; Rin1-Abl PPI inh: -2

What do the screens show for `CCC(CO)Oc1cc(NC(=O)c2ccc(N)cc2)c2ncn(C(C)C)c2c1` (centres undefined)?
Neddyl block: -5; SUMO1-SIM PPI: 102*; ATG4B inh: 0; Rin1-Abl PPI inh: 3

Results for Cc1cccc(OCC(=O)Nc2ccccc2N2CCN(C)CC2)c1 ?
Neddyl block: -1; SUMO1-SIM PPI: -3; ATG4B inh: -1; Rin1-Abl PPI inh: -1

What do the screens show for `CCOC(=O)c1sc2nccc(N(C)C)c2c1N=CNOC`?
Neddyl block: 21; SUMO1-SIM PPI: -8; ATG4B inh: -11; Rin1-Abl PPI inh: -3

Results for COc1cc(C(O)c2nc(-c3ccc(N(C)C)cc3)cs2)ccc1F (centres undefined) ?
Neddyl block: -27; SUMO1-SIM PPI: -2; Rin1-Abl PPI inh: -5

What do the screens show for `C=CC(=O)Nc1cccc(Oc2ccnc3[nH]ccc23)c1`?
Neddyl block: 38*; SUMO1-SIM PPI: 57*; ATG4B inh: 15; Rin1-Abl PPI inh: 1

Results for Nc1ccccc1C(=O)NNC(=O)C(=O)/C=C(\O)c1ccccc1 ?
Neddyl block: 47*; SUMO1-SIM PPI: 2; ATG4B inh: -2; Rin1-Abl PPI inh: 2

How did CCN1C[C@@H]2[C@@H]3C(=O)N(Cc4ccccc4)C(=O)[C@@H]3[C@](C)(C1=O)N2C(=O)c1ccc(Br)cc1 do in these assays?
Neddyl block: -15; SUMO1-SIM PPI: 0; ATG4B inh: -5; Rin1-Abl PPI inh: 1

What do the screens show for `CC(=O)c1cccc(NC(=O)c2cccc(N3C(=O)c4ccccc4C3=O)c2)c1`?
Neddyl block: -31; SUMO1-SIM PPI: 61*; ATG4B inh: 5; Rin1-Abl PPI inh: 0

How did COc1ccc(-c2coc3c(C(=O)NC4CCCCC4)cccc23)c(C)c1 do in these assays?
Neddyl block: 7; SUMO1-SIM PPI: 1; Rin1-Abl PPI inh: 3

What do the screens show for `COc1ccc2nc3c(c(-c4ccccc4)c2c1)CCC3`?
Neddyl block: 22; SUMO1-SIM PPI: 3; ATG4B inh: 7; Rin1-Abl PPI inh: 1

What do the screens show for `Cc1ccc(-n2nnnc2SCC(=O)Nc2ccccc2N2CCCCC2)cc1C`?
Neddyl block: 2; SUMO1-SIM PPI: 3; ATG4B inh: 12; Rin1-Abl PPI inh: -6

How did CCOC(=O)N1CCN(C(C(=O)NC2CCCC2)c2cccc(OC)c2OC)CC1 (centres undefined) do in these assays?
Neddyl block: 1; SUMO1-SIM PPI: 1

Results for O=c1oc2ccccc2cc1-c1nc2ccccc2o1 ?
Neddyl block: 21; SUMO1-SIM PPI: -12; ATG4B inh: -4; Rin1-Abl PPI inh: -3

How did O=C(NCc1ccccc1)c1ccc(CS(=O)Cc2cccc(Cl)c2)o1 (centres undefined) do in these assays?
Neddyl block: 9; SUMO1-SIM PPI: 3; Rin1-Abl PPI inh: -2

Results for Cc1cccc(CNC(=O)c2sc(=O)n(Cc3ccc(S(C)(=O)=O)cc3)c2C)c1 ?
Neddyl block: 3; SUMO1-SIM PPI: 2; Rin1-Abl PPI inh: 6

Results for COc1cccc2c1C(=O)C=C(C)C2=O ?
Neddyl block: 20; SUMO1-SIM PPI: -14; ATG4B inh: -4; Rin1-Abl PPI inh: -1

What do the screens show for `CCc1ccc2c(c1)NC(=O)C2(C)Cc1ccccc1OC` (centres undefined)?
Neddyl block: -2; SUMO1-SIM PPI: 1; Rin1-Abl PPI inh: 2

How did CCC(C)[C@H]1CNC(=O)C(=O)N1CC1CCCCC1 (some centres undefined) do in these assays?
Neddyl block: 3; SUMO1-SIM PPI: 47*

How did N#Cc1cc(Oc2cccc3cccnc23)c(-n2nnc3ccccc32)cc1C#N do in these assays?
Neddyl block: -4; SUMO1-SIM PPI: -4; ATG4B inh: -10; Rin1-Abl PPI inh: -2

How did COc1cc(CNc2ncnc3c2ncn3[C@H]2CN(Cc3ccc(F)cc3)C[C@@H](CO)O2)cc(OC)c1OC do in these assays?
Neddyl block: 0; SUMO1-SIM PPI: 3; Rin1-Abl PPI inh: -1

Results for Brc1ccc(CNc2ccc3ncccc3c2)cc1 ?
Neddyl block: 48*; SUMO1-SIM PPI: -8; ATG4B inh: -8; Rin1-Abl PPI inh: -2

Results for Nc1cc(C(=O)O)ccc1Nc1ccccc1 ?
Neddyl block: 48*; SUMO1-SIM PPI: -14; ATG4B inh: 2; Rin1-Abl PPI inh: 6

How did CC(C)c1ccc(NC(=O)Cn2c(=O)oc3cccnc32)cc1 do in these assays?
Neddyl block: 9; SUMO1-SIM PPI: 3; ATG4B inh: -5; Rin1-Abl PPI inh: 0

How did Cn1c(N)c(C(=O)COC(=O)COc2ccc(Br)cc2)c(=O)n(C)c1=O do in these assays?
Neddyl block: -3; SUMO1-SIM PPI: 40*; ATG4B inh: -19; Rin1-Abl PPI inh: 0

What do the screens show for `CCOc1ccc(-c2nnc(-c3snc(-c4ccc(F)cc4)c3N=CN(C)C)o2)cc1`?
Neddyl block: -187; SUMO1-SIM PPI: 47*; ATG4B inh: 3; Rin1-Abl PPI inh: 3

How did CCOC(=O)N1CCC(c2cc(=O)n3[nH]ccc3n2)CC1 do in these assays?
Neddyl block: 41*; SUMO1-SIM PPI: 0; ATG4B inh: 3; Rin1-Abl PPI inh: 0
